The text below walks through data of PubChem BioAssay (NCI).

Among the test systems are HCT-15 colon; SNB-75 CNS; SNB-19 CNS; U251 CNS; PC-3 prostate; SK-MEL-5 melanoma; UACC-62 melanoma; LOX IMVI melanoma; SK-MEL-28 melanoma; SK-MEL-2 melanoma; EKVX NSCLC; SN12C renal; UO-31 renal; TK-10 renal; ACHN renal; CAKI-1 renal; A498 renal; CCRF-CEM leukemia; MOLT-4 leukemia.
Experiment in all cases: NCI-60 one-dose screen, 48 h (100 = growth as untreated, 0 = no growth, -100 = all killed)
What all share (details): 10 µM unless noted

“And” between values parts separate entries of the source, which are not always exact repeats. Equal values may be shown once. About 83,000 compounds went through this panel and 20% of them were active in at least one assay; those are over-represented in the sample as a whole.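 Testing used 96-well plates and a 48-hour single-concentration exposure. Example: -40 means 40% of the starting cells died.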 The source made the active and inactive calls. How the source made its calls: active means growth percent below 10; inactive means the rest.

In the case of `Cc1ccc(-c2nc3nc(-c4ccc(Br)cc4)nc(N4CCCNCC4)c3o2)cc1`, the growth is -84.5% (active) in the assay with HCT-15 colon; 96.2% (inactive) in the assay with SNB-75 CNS; -47.3% (active) in the assay with SNB-19 CNS; -76.6% (active) with U251 CNS; -52% (active) with PC-3 prostate; 92.6% (inactive) with SK-MEL-5 melanoma. Besides, the growth in the assay with UACC-62 melanoma is 101% (inactive); in the assay on LOX IMVI melanoma it was -85.1% (active); with SK-MEL-28 melanoma, 103% (inactive); in the assay with SK-MEL-2 melanoma, 108% (inactive); in the assay with EKVX NSCLC it was 114% (inactive); in the assay on SN12C renal it was -77.4% (active). Moreover, the growth was 63.4% (inactive) with UO-31 renal; 19.9% (inactive) with TK-10 renal; -95.4% (active) with ACHN renal; -50.5% (active) with CAKI-1 renal; 80.5% (inactive) in the assay with A498 renal; -64.4% (active) in the assay with CCRF-CEM leukemia. Further, the growth with MOLT-4 leukemia was -56.8% (active).
Turning to `COc1ccc(/C=C/C(=O)c2cc3c(N)c(C(=O)Nc4ccccc4)sc3nc2C)cc1`, the growth was 5.97% (active) with HCT-15 colon; 11.9% (inactive) in the assay on SNB-75 CNS; 1.78% (active) with SNB-19 CNS; 1.52% (active) in the assay with U251 CNS; 17.1% (inactive) with PC-3 prostate; 4.63% (active) in the assay on SK-MEL-5 melanoma. In addition, the growth in the assay with UACC-62 melanoma was 22.9% (inactive); in the assay with LOX IMVI melanoma, 2.65% (active); in the assay with SK-MEL-28 melanoma, 52% (inactive); with SK-MEL-2 melanoma, 53.1% (inactive); with EKVX NSCLC, 47% (inactive); with SN12C renal, 12.5% (inactive). For the same molecule, the growth in the assay on UO-31 renal was 35.2% (inactive); with TK-10 renal, 36.9% (inactive); in the assay with ACHN renal, 31.4% (inactive); in the assay on CAKI-1 renal it was 23.1% (inactive); in the assay on A498 renal, 18.6% (inactive); with CCRF-CEM leukemia it was 16.3% (inactive). The growth with MOLT-4 leukemia was 30.9% (inactive).
`CCOc1ccc(N2C(N)=NC(N)=NC2(C)C)cc1`: the growth was 99.9% (inactive) with HCT-15 colon; -3.85% (active) and 82.7% (inactive) in the assay on SNB-75 CNS; 40.3% (inactive) and 98.2% (inactive) in the assay with SNB-19 CNS; 20% (inactive) and 68.6% (inactive) with U251 CNS; 16% (inactive) and 39.3% (inactive) with PC-3 prostate; 4.48% (active) and 102% (inactive) with SK-MEL-5 melanoma. Moreover, the growth is 41.4% (inactive) and 95.4% (inactive) in the assay with UACC-62 melanoma; 36.7% (inactive) and 90.1% (inactive) in the assay on LOX IMVI melanoma; 31.2% (inactive) and 113% (inactive) in the assay on SK-MEL-28 melanoma; -0.847% (active) and 107% (inactive) in the assay with SK-MEL-2 melanoma; 93.9% (inactive) in the assay with EKVX NSCLC; 32.2% (inactive) and 96.9% (inactive) in the assay on SN12C renal. Moreover, the growth in the assay with UO-31 renal is 42% (inactive) and 96.6% (inactive); with TK-10 renal it was 40.9% (inactive); in the assay with ACHN renal, 44.6% (inactive) and 102% (inactive); in the assay with CAKI-1 renal it was 13.3% (inactive) and 98.4% (inactive); in the assay with A498 renal, -5.18% (active) and 72.7% (inactive); in the assay on CCRF-CEM leukemia, 9.4% (active) and 79.8% (inactive). Moreover, the growth in the assay on MOLT-4 leukemia was 39.2% (inactive) and 81.5% (inactive).
With `COc1ccc(-c2cc(-c3cccc(Cl)c3)c(C#N)c(=O)[nH]2)c(OC)c1`, the growth with HCT-15 colon is 97.7% (inactive); in the assay with SNB-75 CNS, 72.7% (inactive); in the assay with SNB-19 CNS it was 94.2% (inactive); with U251 CNS it was 96.4% (inactive); in the assay on PC-3 prostate it was 92.3% (inactive); in the assay on SK-MEL-5 melanoma, 94.2% (inactive). Also, the growth was 90.7% (inactive) in the assay with UACC-62 melanoma; 101% (inactive) with LOX IMVI melanoma; 92.2% (inactive) in the assay with SK-MEL-28 melanoma; 105% (inactive) in the assay with SK-MEL-2 melanoma; 95.2% (inactive) in the assay with EKVX NSCLC; 97.1% (inactive) in the assay on SN12C renal. Besides, the growth in the assay with UO-31 renal is 85.3% (inactive); in the assay on TK-10 renal it was 103% (inactive); in the assay with ACHN renal, 97.2% (inactive); in the assay on CAKI-1 renal, 90.9% (inactive); in the assay on A498 renal, 68.2% (inactive); with CCRF-CEM leukemia, -2.24% (active). Also, in the assay with MOLT-4 leukemia, the growth was 103% (inactive).
As to `CCOC(=O)c1c(-c2ccc(OC)cc2)c(C#N)c2c(C#N)c(N)nn2c1N`, the growth in the assay with HCT-15 colon is 22.6% (inactive); in the assay on SNB-75 CNS, 43.4% (inactive); in the assay with SNB-19 CNS, 31.2% (inactive); in the assay on U251 CNS, 15.8% (inactive); with PC-3 prostate, 40% (inactive); with SK-MEL-5 melanoma it was 19.3% (inactive). The growth with UACC-62 melanoma was 13.1% (inactive); in the assay on LOX IMVI melanoma, 28.3% (inactive); in the assay with SK-MEL-28 melanoma, 44.8% (inactive); with SK-MEL-2 melanoma, 3.6% (active); in the assay with EKVX NSCLC, 41.1% (inactive); with SN12C renal, 40.8% (inactive). The growth was 47.6% (inactive) with UO-31 renal; 57.7% (inactive) in the assay with TK-10 renal; 53.3% (inactive) with ACHN renal; 39.8% (inactive) in the assay with CAKI-1 renal; -7.96% (active) in the assay with A498 renal; 10% (inactive) in the assay on MOLT-4 leukemia.
As to `C[N+]1=C(/C=C\C=C\c2ccccc2)C(C)(C)c2ccccc21`, the growth in the assay on HCT-15 colon was 14.2% (inactive); with SNB-75 CNS it was 81.8% (inactive); with SNB-19 CNS, 27.4% (inactive); in the assay with U251 CNS, 14% (inactive); in the assay on PC-3 prostate it was 30.7% (inactive); in the assay on SK-MEL-5 melanoma, -39.7% (active). Also, the growth is -16.1% (active) in the assay on UACC-62 melanoma; 12.6% (inactive) in the assay on LOX IMVI melanoma; -35.5% (active) in the assay with SK-MEL-28 melanoma; 10.9% (inactive) in the assay on SK-MEL-2 melanoma; 31.5% (inactive) in the assay on EKVX NSCLC; -2.25% (active) with SN12C renal. Besides, the growth is 39.3% (inactive) in the assay on UO-31 renal; 50.3% (inactive) with TK-10 renal; 43.8% (inactive) in the assay on ACHN renal; 38.4% (inactive) in the assay with CAKI-1 renal; 61.2% (inactive) with A498 renal; -8.67% (active) in the assay on CCRF-CEM leukemia. For the same molecule, the growth in the assay on MOLT-4 leukemia is 0.0688% (active).
On to `N=C(N)c1ccc(-c2ccc(-c3ccc(F)cc3)s2)nc1`, for which the growth with HCT-15 colon was 10.4% (inactive); with SNB-75 CNS, 100% (inactive); with SNB-19 CNS, 80.1% (inactive); in the assay with U251 CNS it was 22.3% (inactive); with PC-3 prostate it was 65.3% (inactive); with SK-MEL-5 melanoma, 77% (inactive). The growth in the assay with UACC-62 melanoma was 95.9% (inactive); in the assay on LOX IMVI melanoma, 18.6% (inactive); with SK-MEL-28 melanoma it was 102% (inactive); in the assay with SK-MEL-2 melanoma it was 101% (inactive); in the assay on EKVX NSCLC, 79.3% (inactive); with SN12C renal, 75.3% (inactive). In addition, the growth is 74.1% (inactive) with UO-31 renal; 108% (inactive) in the assay on TK-10 renal; 76% (inactive) in the assay on ACHN renal; 65.4% (inactive) in the assay on CAKI-1 renal; 79% (inactive) in the assay with A498 renal; 47.8% (inactive) in the assay with CCRF-CEM leukemia.
